Experimental data reported in PubChem BioAssay (NCATS).
Inconclusive results are not listed. A call without a number means that no potency is given here. Calls of active or inactive are those of the source. The call rests on the fitted dose curve; in most records, active means well fitted inhibition curve with a large enough effect; inconclusive means small, poorly fitted or top-dose-only effect; inactive means no such curve, though single readings can be large or run the other way.
Potency means the concentration at half of the fitted maximal effect.

Experiment: HTS Assay for Allosteric Antagonists of the Human D2 Dopamine Receptor: Hit Validation in HTRF (AID 624455);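 further: stable D1 dopamine receptor cell line scored for blocking the D1 response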
Settings: Cells stably expressing D1 dopamine receptor, inhibition mode; series mostly up to 46.1 µM
Source text: Dopamine receptors (DARs) are involved in the etiology and/or therapy of a number of neuropsychiatric and endocrine disorders. For instance, all receptor-based antiparkinsonian drugs work via stimulating the D2 DAR subtype whereas all FDA-approved antipsychotic agents are antagonists of this receptor. […] There are three different types of allosteric modulators that we are seeking, two of which will stimulate or augment receptor signaling, allosteric agonists and potentiators, while the third, allosteric antagonists, will attenuate receptor signaling. The present primary screening assay measures compound antagonism after an EC80 addition of dopamine by tracking calcium flux in a […], inducible Hek293 Trex D2 cell line. This assay measures activity of the hits in the D1 HTRF assay.
NIH Chemical Genomics Center [NCGC]
NIH Molecular Libraries Probe Centers Network [MLPCN]
Assay Submitter (PI): David Sibley
Cells stably expressing the D1 dopamine receptor will be run in an HTRF assay and compounds will be examined for the ability to inhibit the D1 mediated response.
For C[N+](C)(C)CC#CCOC(=O)Nc1cccc(Cl)c1, the Potency was “inactive”. In the case of N[C@@]1(C(=O)O)CC[C@@H](C(=O)O)C1, the Potency is reported as “inactive”. In the case of Ic1ccccc1CNC1C2CCN(CC2)C1C(c1ccccc1)c1ccccc1 (stereo not given), the Potency is reported as “inactive”. With COc1ccc2c(c1)c(CCN1CCOCC1)c(C)n2C(=O)c1cccc(Cl)c1Cl the Potency was “inactive”. In the case of CCCN1CCc2cc(O)cc3c2[C@H]1Cc1ccc(O)c(O)c1-3, the Potency is reported as 0.0651 µM (active). In the case of C#CCN[C@H](C)Cc1ccccc1, the Potency is reported as “inactive”. With Cc1c2ccncc2c(C)c2c1[nH]c1ccccc12 the Potency was “inactive”. With NC(=O)c1ccc(OCC(O)CN2CC=C(c3ccc(F)cc3)CC2)cc1 (stereo not given) the Potency was “inactive”. With NCC(CP(=O)(O)O)c1ccc(Cl)cc1 (stereo not given) the Potency was “inactive”. In the case of Cc1cc([C@@H]2CCCN2C)on1, the Potency is reported as “inactive”. For NCCc1ccc(S(=O)(=O)F)cc1, the Potency was “inactive”. In the case of COc1cc(CC(C)N)c(OC)cc1I (stereo not given), the Potency is reported as “inactive”. For Clc1ccc(N2CC3CCC(C2)N3)nn1, the Potency was “inactive”. With NCCCP(=O)(O)O the Potency was “inactive”. With C[C@H](N)CN1CCc2ccc(Br)cc21 the Potency was “inactive”. With N#C/C(=C/c1ccc(O)c(O)c1)C(N)=S the Potency was “inactive”. With CCCN(CCC)CCc1ccc(O)c(O)c1 the Potency was 0.092 µM (active). With C[C@H](N)Cc1cccc(C(F)(F)F)c1 the Potency was “inactive”. For N=C(N)c1ccc(CS(=O)(=O)F)cc1, the Potency was “inactive”. For NC(Cc1cc(O)c(O)cc1O)C(=O)O (stereo not given), the Potency was “inactive”. With O=[N+]([O-])/C=C/c1ccc2c(c1)OCO2 the Potency was “inactive”. With CC(N)c1cccc(Cl)c1Cl (stereo not given) the Potency was “inactive”. For CC(C)NP(=O)(NC(C)C)OP(=O)(NC(C)C)NC(C)C, the Potency was “inactive”. For CC(C)(O)[C@@H]1C2OC(=O)[C@@H]1[C@]1(O)C[C@H]3O[C@]34C(=O)O[C@H]2[C@]14C (tested in a mixture with another compound), the Potency was “inactive”. In the case of NNC(N)=O, the Potency is reported as “inactive”. With NC(=O)c1cc(N2CC2)c([N+](=O)[O-])cc1[N+](=O)[O-] the Potency was “inactive”. With CN1CC[C@@]2(C)c3cc(OC(=O)Nc4ccccc4)ccc3N(C)[C@@H]12 the Potency was “inactive”. For CC(=O)NBr, the Potency was “inactive”. In the case of C[N+](C)(C)CC#CCN1CCCC1=O, the Potency is reported as “inactive”. With CCCC[N+]1(C)C2CC(OC(=O)[C@H](CO)c3ccccc3)CC1C1OC12 (stereo not given in full) the Potency was “inactive”. For CCCn1c(=O)c2[nH]c(C3CCCC3)nc2n(CCCOC(=O)c2ccc(S(=O)(=O)F)cc2)c1=O, the Potency was “inactive”. In the case of COc1ccc(CNC(=O)/C=C/c2ccc3[nH]cc(CCN(C)C)c3c2)cc1, the Potency is reported as “inactive”. With OC1CCCCC1N1CCC(c2ccccc2)CC1 (stereo not given) the Potency was “inactive”. With COc1ccc2c(c1)C13CCCCC1C(C2)N(C)CC3 (stereo not given) the Potency was “inactive”. With CCCCCCC(C)(C)c1ccc([C@@H]2C[C@H](O)CC[C@H]2CCCO)c(O)c1 the Potency was “inactive”. In the case of COc1ccc2c(c1)[C@@]13CCCC[C@H]1[C@@H](C2)NCC3, the Potency is reported as “inactive”. With CCCn1c(C)c(C(=O)c2ccc3ccccc3c2)c2ccccc21 the Potency was “inactive”. For O=C1C=CC(=O)C=C1, the Potency was “inactive”. For C=CCN1CCC23c4c5ccc(O)c4O[C@H]2C(=O)CC[C@@]3(O)C1C5 (stereo not given in full), the Potency was “inactive”. In the case of COc1ccc2c(c1O)-c1cccc3c1[C@@H](C2)N(C)CC3, the Potency is reported as “inactive”.
